# Results published in the supplement of paper PMC12532568.
# Where a name gives a salt, the structure may show the parent alone.
# Tested on: Danio rerio larvae Tg(actc1b:ZsGreen-LC3), 3 dpf
# Assay: LC3 puncta relative area vs vehicle, without NH4Cl (log2 fold change); higher = more autophagosomes
# Details: 10 µM; treatment time 16 h; NH4Cl: none
# Procedure: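 Transgenic Tg(actc1b:ZsGreen-map1lc3) zebrafish larvae (2 dpf) were treated for 16 h with Tocris library compounds at 10 µM (n = 12 larvae per compound). Skeletal-muscle LC3 puncta area relative to body area was measured by high-content confocal imaging before and after 4 h of 100 mM NH4Cl (autophagic flux), normalised to vehicle (DMSO), and reported as log2 fold change.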
row,Compound,LC3 puncta (log2)
1,N[C@@H](C(=O)O)c1ccc(O)c(C(=O)O)c1 [(R)-3-Carboxy-4-hydroxyphenylglycine],0.211
2,COc1cc(C(=O)OCCCN2CCCN(CCCOC(=O)c3cc(OC)c(OC)c(OC)c3)CC2)cc(OC)c1OC [Dilazep],0.175
3,CC(=O)NCC(=O)N[C@H](CCC(=O)O)C(=O)O [N-Acetylglycyl-D-glutamic acid],-0.0216
4,CC(C)(C)NC[C@H](O)COc1nsnc1N1CCOCC1 [(S)-Timolol maleate],0.305
5,N[C@@H](CSS(=O)(=O)O)C(=O)O [S-Sulfo-L-cysteine sodium salt],-0.101
6,CC(=O)N[C@@H](Cc1c[nH]c2ccccc12)C(=O)OCc1cc(C(F)(F)F)cc(C(F)(F)F)c1,0.214
7,COc1ccc([C@@H]2Sc3ccccc3N(CCN(C)C)C(=O)[C@@H]2OC(C)=O)cc1 [Diltiazem hydrochloride],0.112
8,c1ccc(N2CCN(CCCOc3ccc4c(c3)OCO4)CC2)cc1 [BP 554 maleate],0.01
9,CN1CCN(C2=Cc3ccccc3Oc3ccc(Cl)cc32)CC1,0.742
10,c1ccc2nc(C3=NCCN3)cnc2c1 [BU 239 hydrochloride],-0.208
11,COC(=O)C1=C(C)NC(C)=C(C(=O)OCCSc2ccccc2)C1C (stereo not given),0.00326
12,CC(C)(Oc1ccc(Cl)cc1)C(=O)O [Clofibric acid],0.448
13,CC(C)[N+]1(C)[C@@H]2CC[C@H]1C[C@@H](OC(=O)C(CO)c1ccccc1)C2 (stereo not given in full) [Ipratropium bromide],-0.65
14,Nc1cc(N2CCCCC2)nc(N)[n+]1[O-] [Minoxidil],0.233
15,CC(C)[C@H]1CC[C@H](C(=O)N[C@H](Cc2ccccc2)C(=O)O)CC1 [Nateglinide],0.316
16,CC(C)NCC(O)COc1cccc2ccccc12 (stereo not given) [Propranolol hydrochloride],0.0203
17,CCC1(c2ccccc2)C(=O)NCNC1=O [Primidone],0.333
18,COc1ccc(CCN(C)CCc2ccc(OC)c(OC)c2)cc1OC [YS-035 hydrochloride],0.265
19,CC1(C(=O)O)NCCc2cc(O)c(O)cc21 (stereo not given) [Salsolinol-1-carboxylic acid],0.463
20,COc1ccc2[nH]c(-c3ccccc3)c(CCNC(C)=O)c2c1 [2-Phenylmelatonin],0.513

row,Compound,LC3 puncta (log2)
1,O=C(O)C1=CCCNC1 [Guvacine hydrochloride],-0.168
2,CC[C@@H]1C(=O)OC[C@@H]1Cc1cncn1C [Pilocarpine hydrochloride],0.203
3,O=C(NCCCN1CCCCCC1)C(c1ccccc1)C1CCCCC1 (stereo not given),0.0552
4,O=c1nc2ccccc2c2n1CC(CN1CCN(c3ccccc3)CC1)N2 (stereo not given),0.0176
5,CN1CCC(=C2c3ccccc3CC(=O)c3sccc32)CC1 [Ketotifen fumarate],0.589
6,N[C@H](C(=O)O)c1ccc(C(=O)O)c(O)c1 [(S)-4-Carboxy-3-hydroxyphenylglycine],-0.331
7,O=[N+]([O-])c1cc2nc(O)c(O)nc2cc1[N+](=O)[O-],0.0864
8,COc1ccccc1N1CCN(CC(O)COc2cccc3ccccc23)CC1 (stereo not given) [Naftopidil dihydrochloride],-0.0568
9,NS(=O)(=O)c1cc2c(cc1Cl)NC(C1CC3C=CC1C3)NS2(=O)=O (stereo not given) [Cyclothiazide],-0.147
10,CNCCCCOc1ccccc1Cc1ccccc1 [Bifemelane],0.531
11,c1ccc2sc(N3CCN(Cc4ccc5c(c4)OCO5)CC3)nc2c1 [2-[1-(4-Piperonyl)piperazinyl]benzothiazole],0.135
12,O=C1c2ccccc2CCC1CNCCc1ccc(O)cc1 (stereo not given) [HEAT hydrochloride],0.103
13,NC(=O)CCCCn1ccc(NC(N)=NCC(F)(F)F)n1,0.486
14,c1ccc(CN(CC2=NCCN2)c2ccccc2)cc1 [Antazoline hydrochloride],0.664
15,NC(=O)c1cccc(N)c1 [3-Aminobenzamide],0.336
16,COc1ccccc1N1CCN(CCCCN2C(=O)c3ccccc3C2=O)CC1 [NAN-190 hydrobromide],0.201
17,NC(N)=NC(N)=Nc1cccc(Cl)c1 [m-Chlorophenylbiguanide hydrochloride],0.136
18,CCN(CC)CCOc1ccc(Cc2ccccc2)cc1 [DPPE fumarate],0.714
19,O=S(=O)(c1cccc2cnccc12)N1CCCNCC1 [Fasudil hydrochloride],0.598
20,C=C1C(=O)O[C@H]2[C@H]1CC/C(C)=C/CC[C@@]1(C)O[C@@H]21 [Parthenolide],0.0168
